This is a sample that favours compounds with a hit; in the whole collection about 6% have one here.
D1 potentiator: enhances dopamine response at the human D1 receptor; potentiation, % at 10 µM; hit rate 0.036% among 360,000; P21728; HEK293 TREx D1 cells, calcium flux, dopamine EC20 potentiation; AID 504651; in the data active means potentiation above about 30%
Target sequence (P21728 whole entry, looked up): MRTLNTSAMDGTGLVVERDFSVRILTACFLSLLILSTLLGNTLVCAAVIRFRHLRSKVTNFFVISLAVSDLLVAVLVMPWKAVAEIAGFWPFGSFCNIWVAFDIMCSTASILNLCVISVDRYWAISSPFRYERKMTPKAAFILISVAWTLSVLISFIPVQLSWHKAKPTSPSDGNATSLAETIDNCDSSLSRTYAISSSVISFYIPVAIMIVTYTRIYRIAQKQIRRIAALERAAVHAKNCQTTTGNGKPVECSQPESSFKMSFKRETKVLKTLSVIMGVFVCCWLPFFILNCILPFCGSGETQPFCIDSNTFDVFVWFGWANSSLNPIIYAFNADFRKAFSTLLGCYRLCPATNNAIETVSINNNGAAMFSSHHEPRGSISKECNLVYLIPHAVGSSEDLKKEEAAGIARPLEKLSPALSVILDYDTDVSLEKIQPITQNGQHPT
D3 antag: D3 dopamine receptor (human) antagonism | P35462 | D3R cells, DiscoveRx beta-arrestin luminescence, antagonist mode; active compounds read low | max response, negative = inhibition, % | hit rate 2.5% among 360,000; in the data active means max response below about -50%; inconclusive means no clear call, values can overlap the other calls
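Cells plated overnight at 1500 cells/well, then exposed to library compounds with dopamine controls for 90 minutes at 37 degrees C. DiscoveRx reagent added for 30–60 minutes at room temperature; luminescence read, quantitative HTS format.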
DRD3 agonist: agonists of human D3 dopamine receptor. hit rate 0.58% among 410,000. D3R DiscoveRx beta-arrestin cells, luminescence, 90 min. P35462. max activation, %; in the data active means max activation above about 30%
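Agonist mode: compounds and dopamine controls were applied to plated cells for 90 min at 37 degrees C after an overnight attachment at 1500 cells/well. Luminescent read-out followed 30 - 60 minutes at room temperature with DiscoveRx detection reagent.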
D1 antag: antagonists of human D1 dopamine receptor. AID 504652. P21728. hit rate 3.2% among 360,000. activity change, negative = inhibition, % at 10 µM. HEK293 TREx D1 cells, calcium flux, dopamine EC80; active compounds read low; in the data active means activity change below about -30%
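After overnight tetracycline induction at 30 C, force-coupled D1 HEK293 cells took up a no-wash calcium dye at room temperature. Compounds were added and monitored 180 s, and the response to EC80 dopamine was then recorded.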
D1 agonist: activates the human D1 dopamine receptor; activation, % at 2 µM; P21728; HEK293 T-REx D1 cells, calcium flux, agonist mode; hit rate 1% among 360,000; in the data active means activation above about 30%
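Inducible HEK293 T-REx D1 cells, force-coupled to calcium signalling, were plated at 4000 cells/well with tetracycline and held overnight at 30 C. After no-wash calcium dye loading, compound-evoked calcium rise over 180 s flagged agonists.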
Hits are given with their value; - = inactive; ? = inconclusive; . = no result shown; ! = not active in a repeat.

SMILES	D1 potentiator	D3 antag	DRD3 agonist	D1 antag	D1 agonist
CCCCN1CCC(CN2C(=O)C(=O)NC[C@@H]2Cc2ccccc2)CC1	.	-	-	.	.
O=c1cc(Nc2ccc3c(c2)OCCO3)[nH]c(=O)n1C1CCCCC1	-	-	-	-	-
Cc1ccc(C)c(N2C(=O)N(Cc3ccccc3C)c3ccccc3S2(=O)=O)c1	-	.	-	-	-
CCOC(=O)/C(=C\C=C1/Sc2ccccc2N1CC)C(C)=O	-	-	-	-	290
COc1ccc(C(=O)Nc2cnc3ccccn3c2=O)cc1	-	-	-	-77!	-
Cc1ccc(N=C2C(=O)Nc3c(C)cccc32)cc1	-	-	-	-	-
COc1cc(C(=O)Nc2nnc(C3CC3)s2)ccc1OCc1c(C)noc1C	-	-	-	-32	-
Cc1c(Cl)cccc1NC(=O)CCN1CCCCC1	-	-58	-	-	-
COc1ccc(NC(=O)Nc2nc(C)cc(C)n2)c(OC)c1	-	-	-	-34	-
COc1ccc(CNc2ccc(Br)cc2)cc1	-	-	-	-	-
CCn1c(CNC(=O)c2ccc(OC)cc2)nnc1SCC(=O)Nc1ccc(C)cc1	-	.	-	-	-
COc1cccc(Cn2ncc3c4sc(B(O)O)cc4n(C)c3c2=O)c1	-	.	.	-	-
COC(=O)c1sc2c(c1C)c(=O)n(-c1ccccc1)c(=O)n2CC(=O)Nc1cccc(C)c1	-	.	-	-	-
O=C(NCCCCCCCN1CCCCCCC1)C(C1CCCCC1)C1CCCCC1	.	-65	-	.	.
Cc1cccc(C)c1OCC(O)CN1CCc2ccccc2C1 (configuration not stated)	.	-67	-	.	.
CCC(C)NC(=O)C1CCN(C(=O)c2cc3sccc3n2Cc2ccc(Cl)cc2)CC1 (configuration not stated)	-	.	-	-40.0	-
Cc1ccc(S(=O)(=O)C(CNC(=O)C(=O)NCCc2ccc(F)cc2)c2cccs2)cc1 (configuration not stated)	-	.	-	.	-
COc1ccccc1C(=O)Nc1ccc(C(=O)OCc2cc(=O)n3nc(C)sc3n2)cc1	-	.	-	-	-
COc1cccc2c1cc1c(=O)n(CC(=O)NCCCc3ccccc3)nc(C)n12	-	-	-	-39	-
O=C(Nc1cc(C(F)(F)F)ccc1Cl)[C@H](O)CCc1ccccc1	-	.	.	-	-
CCOC(=O)Cn1c(=O)oc2cc(S(=O)(=O)Nc3cc(OC)cc(OC)c3)ccc21	-	.	-	-	-
CCCCN1CCC(COC(=O)c2cc(Cl)c(N)c3c2OCCO3)CC1	-	-108	-	-	-
COc1cccc(CNC(=O)c2cc3c(s2)-c2ccccc2OC3)c1	-	.	-	-	-
COc1ccccc1CCNC(=O)C(=O)NCC(c1ccco1)S(=O)(=O)c1ccccc1 (configuration not stated)	-	.	-	.	-
CCn1c(O)c(/C=N/N=C/c2ccccc2)c2ccc(C3=NNC(=O)CC3)cc21	-	-	-	-	-
SMILES	D1 potentiator	D3 antag	DRD3 agonist	D1 antag	D1 agonist
COC1=C/C(=C/c2c(N)n3nc(CC(=O)N4CCCC4)sc3nc2=O)C=CC1=O	-	-	-	-	-
COC(Cn1cc(C)c(=O)[nH]c1=O)OC	-	-	-	-	-
CN(C)c1ccc(/C=C(/NC(=O)c2ccccc2)C(=O)NCCCn2ccnc2)cc1	-	-	-	-	34
CCN1CCN(C(c2cccc(F)c2)c2c(O)cc(C)n(CCOC)c2=O)CC1 (configuration not stated)	-	.	-	-	-
CCOc1cc(/C=N/NC(=O)CSc2nncn2C)ccc1OC(=O)c1ccc(Cl)cc1	-	-	-	-55	-
CCCCOC(=O)c1ccc(NC(=O)CSc2nc3c(c(=O)[nH]2)CCC3)cc1	-	.	-	-	-
COc1cccc(NC(=O)C(=O)NCC(c2cccnc2)N2CCN(c3ccccc3)CC2)c1 (configuration not stated)	-	.	-	-	-
COc1cc2c(cc1OC)CN(CC(=O)Nc1ccc3c(c1)OCO3)CC2	-	-	-	-	-
O=C(Cc1ccccc1)NC1CCN(Cc2ccccc2)CC1	-	?	-	-	-
CSc1ccc(C2c3c(oc4cc(C)cc(C)c4c3=O)C(=O)N2CCO)cc1 (configuration not stated)	-	.	-	-46.4	-
COc1ccc(-n2c(-c3ccc(Cl)cc3)cc3c2CC(C)(C)CC3=O)c(OC)c1	-	.	-	-	-
CC1CCN(CCC(=O)Nc2ccc(Br)cc2)CC1	.	-76	-	.	.
OCC1(Cc2ccccc2)CCN(Cc2cccc(F)c2F)CC1	-	-130	-	-	-
Nc1cc2c(cc1C(=O)c1ccccc1)OCCO2	-	-60.1	-	-	-
CCc1ccc2occ(CC(=O)Nc3c(C(=O)c4ccccc4)oc4ccccc34)c2c1	-	.	-	-	-
Cc1cccc(-n2ccnc2SCC(=O)Nc2ccccc2C(F)(F)F)c1	-	.	-	-40	-
Cc1cccc(CNC(=O)C2CCC(=O)N(C3CCCC3)C2)c1 (configuration not stated)	-	-	-	-45	-
O=C(O)[C@H](O)c1ccccc1	.	.	-	.	.
O=c1cc2oc3cc(O)c(O)cc3c(-c3ccccc3O)c-2cc1O	-	-	-	-	46
CC1(C)Cc2cccc(OCC(=O)OCC(=O)Nc3ccc(C(N)=O)cc3)c2O1	-	-	-	-39	-
FC(F)Oc1cccc(NC(=S)N2CCN(c3ccccn3)CC2)c1	-	-	-	-71	-
Cc1ccc2c(c1)C(=C(C#N)C#N)C(=O)N2CCN1CCCCC1	-	-55	-	-	-
O=C(Nc1ccc(S(=O)(=O)NCc2ccccc2)cc1)Nc1ccc2c(c1)OCO2	-	?	-	-40	-
COc1ccc(C(=O)C2CCCN(Cc3cc(Cl)ccc3O)C2)c(OC)c1 (configuration not stated)	-	-54	-	-	-
O=C1C=C(c2c(O)ccc3ccccc23)c2ccccc2C1=O	.	-62	-	.	.

High-throughput results deposited in PubChem BioAssay by National Center for Advancing Translational Sciences (NCATS).
